# ALDH1A1 block: blocks purified human ALDH1A1 activity | P00352 | Purified ALDH1A1, NADH fluorescence, propionaldehyde substrate | Potency, µM (top dose mostly 75.3 µM), without a hit: at the highest dose activity, negative = inhibition, actives largely listed as inhibitors | hit rate 7.3% among 220,000 | AID 1030; active = well fitted inhibition curve with a large enough effect, not every such curve was filed as active; inconclusive = small, poorly fitted or top-dose-only effect, or another doubt; inactive = no such curve, though single readings can be large or run the other way;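 note: plate controls were no enzyme wells and a reference inhibitor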
# Target sequence (P00352 whole entry, looked up): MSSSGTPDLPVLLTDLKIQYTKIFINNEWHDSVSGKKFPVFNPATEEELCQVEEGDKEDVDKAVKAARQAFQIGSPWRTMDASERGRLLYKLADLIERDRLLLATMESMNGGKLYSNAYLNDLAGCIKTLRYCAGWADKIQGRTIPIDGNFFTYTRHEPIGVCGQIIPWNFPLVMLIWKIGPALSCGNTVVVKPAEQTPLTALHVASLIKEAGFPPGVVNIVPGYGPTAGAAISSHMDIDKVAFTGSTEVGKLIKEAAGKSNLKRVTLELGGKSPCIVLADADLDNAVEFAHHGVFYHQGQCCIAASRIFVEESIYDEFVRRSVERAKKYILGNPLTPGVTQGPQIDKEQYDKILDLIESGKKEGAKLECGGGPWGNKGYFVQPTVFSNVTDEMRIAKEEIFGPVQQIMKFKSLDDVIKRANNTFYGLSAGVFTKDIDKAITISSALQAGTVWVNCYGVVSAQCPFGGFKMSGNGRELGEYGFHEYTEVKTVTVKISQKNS
# KinaseGlo FLuc: blocks Kinase-Glo luciferase, a counter-screen artifact; AID 1379; hit rate 0.28% among 200,000; Potency, µM (top dose mostly 38.3 µM), without a hit: top-dose activity change, negative = inhibition, hits mostly inhibitors; Q27757; Kinase-Glo luciferase, ATP luminescence, 8 min; note: % is set by controls: 0 for no effect and ±100 for the full control effect; nearly all actives have a fitted effect of over 60% in size
#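 Substrate mix (final 50 mM imidazole pH 7.2, 50 mM KCl, 7 mM MgCl2, 10 uM ATP, 0.01% Tween 20, 0.05% BSA) plus pin-tool compound, then Kinase-Glo detection mix; 8 min ambient, luminescence read.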
# LMNA splice mod: changes lamin A minigene splicing in HeLa cells; HeLa LMNA splicing GFP/RFP minigene ratio, 48 h; Potency, µM (highest dose often 46.1 µM), for the others: at the highest dose ratio change, negative = inhibition, most hits filed as inhibitors; hit rate 0.01% among 200,000; active = well fitted inhibition curve with a large enough effect in the signal ratio, with a control signal flat, not every such curve was filed as active; inconclusive = small, poorly fitted or top-dose-only effect, or effect the other way, or a change in a side signal; the % refers to the signal ratio; note: % is set by controls: 0 for no effect and ±100 for the full control effect
#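 S3 HeLa stable clones carrying a lamin A-EGFP splicing minigene plus DsRed2 were seeded at 600 cells/well in Opti-MEM with 2% FBS, pin-dosed and incubated 48 h at 37°C. Acumen cytometry (488 nm) gave the GFP/RFP total-intensity ratio.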
# HttQ103 aggreg: inhibitors of mutant huntingtin aggregate formation in PC12 cells; Potency, µM (doses to about 46.1 µM), inactives show at the highest dose activity change, negative = inhibition, usual class: inhibitors; hit rate 1.1% among 220,000; PC12 HttQ103-GFP aggregates, Acumen cytometry, 40 h; AID 1688; note: % is set by controls: 0 for no effect and ±100 for the full control effect; nearly all actives have a fitted effect of over 60% in size
#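 Steps: seed 1500 PC12 HTTQ103-GFP cells/well; add tebufenozide, 100 nM final; add compound titration; add ATPLite reagent; quantify GFP aggregates by laser scanning cytometry.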
# HPGD inh: inhibitors of human 15-hydroxyprostaglandin dehydrogenase (HPGD) | P15428 | purified HPGD, NADH fluorescence kinetic, PGE2 substrate | Potency, µM, for inactives: at the top dose activity change, negative = inhibition, most hits filed as inhibitors | hit rate 4.3% among 150,000 | AID 894; active = well fitted inhibition curve with a large enough effect, not every such curve was filed as active; inconclusive = small, poorly fitted or top-dose-only effect, or another doubt; inactive = no such curve, though single readings can be large or run the other way; note: % is set by controls: 0 for no effect and ±100 for the full control effect
# Target sequence (P15428 whole entry, looked up): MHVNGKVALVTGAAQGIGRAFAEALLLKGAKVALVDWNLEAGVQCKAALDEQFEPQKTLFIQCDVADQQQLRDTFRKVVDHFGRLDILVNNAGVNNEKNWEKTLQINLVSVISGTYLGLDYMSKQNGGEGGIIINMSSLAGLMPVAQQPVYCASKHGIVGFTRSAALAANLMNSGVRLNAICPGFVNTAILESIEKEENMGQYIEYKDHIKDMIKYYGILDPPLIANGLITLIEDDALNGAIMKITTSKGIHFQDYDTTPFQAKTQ
#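 NADH formation kinetics: reaction with 30 uM PGE2 and 1 mM NAD+ (final), 20 nM enzyme, Tris-HCl pH 8 with Tween 20, after 15 min compound preincubation at room temperature. Fluorescence change, last versus first of five reads.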
# HTT ATP protect: Huntington cell model cytoprotection by ATP luminescence. PC12 HTT-Q103 induced, cytoprotection, ATP luminescence, 40 h. Potency, µM (highest dose often 56.4 µM), inactives show cytoprotection (ATP increase), usual class: activators. hit rate 0.14% among 230,000; note: % of control where 0% means no effect; nearly all actives have a fitted effect of over 45% in size
#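 PC12 cells stably carrying ecdysone-inducible Htt exon 1 (Q103)–GFP were induced with 100 nM tebufenozide (final) alongside library compounds in a dose series. Cytoprotection was scored as retained ATP by ATPlite luminescence.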
# Starred values were filed as active, the others as inactive; u = inconclusive; x = not tested or not shown; ! = repeats disagree; [ ] = remark or other dose. In the library only some 9% were active in any assay of this set; here they are far more common. Unless noted, calls come from the whole dose curve; as a rule, active = well fitted curve in the direction sought with a large enough effect; inconclusive = small, poorly fitted or top-dose-only effect, or another doubt; inactive = no such curve, though single readings can be large; an effect the other way counts as inactive or inconclusive. Potency is the fitted concentration of half-maximal effect.
SMILES,ALDH1A1 block,KinaseGlo FLuc,LMNA splice mod,HttQ103 aggreg,HPGD inh,HTT ATP protect
COc1cccc(Nc2ncnc3ccccc23)c1,16%,-7%,u,u,-7%,-61%
COc1ccc(-c2cc(C(=O)Nc3sc4c(c3C#N)CCCC4)c3ccccc3n2)cc1,u,-5%,u,-12%,u,-3%[10 µM]
O=C(Nc1ccc(S(=O)(=O)NCC2CCCO2)cc1)c1ccccc1 (centres undefined),-4%,6%,x,-4%,x,-14%
CCC(=O)N1CCc2cc(S(=O)(=O)NCCCOC)ccc21,20µM*,-2%,-4%,-6%,28µM*,23%
CCOC(=O)C1=NN(c2ccc([N+](=O)[O-])cc2)CC1C(=O)OC (centres undefined),1.1µM*,1%,-6%,11%,-11%,25%[10 µM]
CC(C)(C)/C(Cn1cncn1)=N\OC(=O)Nc1ccc(Cl)cc1,6%,-4%,7%,4%,-7%,x
Cc1nc(SCC(O)CCl)c([N+](=O)[O-])[nH]1 (centres undefined),14µM*,2%,-2%,3%,-5%,11%[10 µM]
CC(C)(C)c1ccc(Cn2nnc3c(=O)[nH]c(C4CCCN(C(=O)Cc5cccs5)C4)nc32)cc1 (centres undefined),u,-8%,u,-18%,-7%,23%[10 µM]
O=C1NCC(c2ccccc2)C1C(=O)N/N=C/c1ccc(Cl)s1 (centres undefined),0%,-1%,9%[46 µM],0.11µM*,x,x
CCc1cccc(NC(=O)CN2C=NS(=O)(=O)c3ccccc32)c1,x,x,4%[46 µM],x,x,x
COc1ccc(-n2c(Cc3cccn3C)nnc2SCC(=O)Nc2ccccc2F)cc1,16µM*,7%,-7%,10%,1%,9%[10 µM]
Cn1c(SCCCC(=O)c2ccc(Br)cc2)nnc1-c1ccncc1,7%,-4%,u,-22%,18µM*,-5%
COC(=O)c1cc2ccccc2c(-c2c(OC)c(C(=O)OC)cc3ccccc23)c1OC,u,-2%,13%,0%,u,-10%
O=c1[nH]c(C2CCCN(S(=O)(=O)c3ccc(F)cc3)C2)nc2c1nnn2Cc1ccccc1 (centres undefined),14µM*,-4%,12%,-6%,13µM*,-33%
O=C(O)c1ccncc1.O=C(O)c1ccncc1.[Cl][Pt]([Cl])([Cl])[Cl],2.2µM*,-8%[7.66 µM],x,x,4µM*,-12%[10 µM]
CCC(=O)N1CCN(c2ccc(NC(=S)NC(=O)c3cccc([N+](=O)[O-])c3)cc2)CC1,u,2%,-9%,19%,-3%,3%[10 µM]
Cc1ccc([N+](=O)[O-])cc1NC(=O)c1ccc(C(C)(C)C)cc1,-9%,-1%,14%,u,16µM*,-31%
CCC(Sc1nnc(C)s1)C(=O)Nc1nccs1 (centres undefined),u,13%,14%,-1%,-18%,-11%[0.074 µM]
COc1cc(C(=O)CCN2CCC(c3ccccc3)C2)cc(OC)c1OC (centres undefined),0.04µM*,0%,-22%,u,-4%,u
CCOC(=O)c1nnc(-c2ccccc2)nc1N1CCSCC1,-8%,0%,u,-8%[9.22 µM],x,-37%
N#Cc1ccc(C(=O)NCC(c2ccco2)N2CCCCC2)cc1 (centres undefined),3%,17%,19%,-1%,-4%,-12%
CCc1c(C)nc(SCc2nc(-c3ccccc3)no2)[nH]c1=O,x,x,-29%[46 µM],x,x,x
Cc1nn(CC(=O)NCc2cccc(F)c2)c(=O)c2c(C)n(-c3ccc(Cl)cc3)nc12,x,x,-11%[46 µM],x,x,x
C=CCNC(=O)c1onc(CCl)c1C(=O)OC,-8%,3%,u,-6%,-7%,-57%
CCCOC(=O)c1ccc(O)cc1,10µM*!,x,u,-9%,-5%,-39%
SMILES,ALDH1A1 block,KinaseGlo FLuc,LMNA splice mod,HttQ103 aggreg,HPGD inh,HTT ATP protect
O=C(OC1CCOC1=O)c1ccc(N2CCCC2)c([N+](=O)[O-])c1 (centres undefined),14µM*,5%,12%[46 µM],16%,x,28%[10 µM]
COc1ccc(/C=C/C(=O)Nc2ccccc2C(=O)O)cc1,-10%,-15%,x,31%,x,x
CS(=O)(=O)N(CC(=O)NCc1ccccc1)Cc1ccc(Cl)cc1,8%,-2%,11%,7%[9.22 µM],-2%,-25%
[O-][n+]1c2c(c3c4non(O)c4ccc31)CCCC2,-12%,1%,u,u,7.9µM*,-41%
Cc1ccc(S(=O)(=O)Cc2ccc(C(=O)N3CCN(Cc4ccccc4)CC3)o2)cc1,8.9µM*,-1%,-6%,-19%,-23%,-1%[10 µM]
CCCCCCCCCn1ccc(=N)cc1,x,x,x,-32%[9.22 µM],x,-34%[10 µM]
COc1ccc(S(=O)(=O)N2CCSC2c2ccccc2)cc1 (centres undefined),25µM*,2%,u,-9%,-19%,-1%[10 µM]
O=C1C2C3C=CC(CC3)C2C(=O)N1/N=C/c1ccco1 (centres undefined),u,1%,x,10%,x,-69%
CCOC(=O)C1=C(C)NC(C)=C(C(=O)OCC)C1c1cccs1,2%,0%,u,10%,-11%,-66%[10 µM]
Cc1ccc(NC(=O)CN2C(=O)S/C(=C\C(=O)Nc3ccc(Cl)cc3)C2=O)cc1,10%,1%,-2%,14%,-12%,x
CN1c2ccsc2C(O)=C(C(=S)Nc2ccc(F)c(Cl)c2)S1(=O)=O,9.5µM*,3%,u,-2%,u,-44%
COc1cccc(OC)c1C(=O)NC(=S)NNC(=O)[C@H]1C[C@@H]1c1ccccc1,3%,x,x,16%[9.22 µM],x,15%[10 µM]
Cc1ccc(C(=O)NNC(=O)c2cc(OCC(F)(F)F)ccc2OCC(F)(F)F)cc1,14%,1%,6%,25%,-10%,-10%
O=C(O)CSCc1c(F)cccc1Cl,5%,-4%,-8%,4%,-15%,-5%[10 µM]
S=c1[nH]nc(-c2ccco2)n1/N=C/c1ccc(Cl)cc1,22µM*,1%,u,0%,3.5µM*,-2%[10 µM]
CC(C(O)c1ccc(O)cc1)N1CCC(Cc2ccccc2)CC1 (centres undefined),-5%,-1%,u,-12%,-7%,5µM*!
CCOc1cc(/C=N/NC(=O)c2cccc([N+](=O)[O-])c2)ccc1OS(=O)(=O)c1ccccc1,u,0%,-4%,-4%,-8%,-18%
Nc1cccn2c(-c3ccc(Cl)cc3)cnc12,28µM*,-8%,-5%[9.22 µM],6%,x,-69%
CCC(OC(=O)c1nsc(Cl)c1Cl)C(=O)NCc1ccco1 (centres undefined),u,-2%,6%,-6%,10µM*,1%
CCOC(=O)c1sc2nc[nH]c(=O)c2c1C,-6%,-1%,u,-12%,-24%,10%[10 µM]

# Source: PubChem BioAssay
